Assay results as given in PMC7862700, “An all-to-all approach to the identification of sequence-specific readers for epigenetic DNA modifications on cytosine”.

Experiments:
Experiment in all cases: DAPPL (digital affinity profiling via proximity ligation, sequencing); 10 mM Tris-HCl pH 7.5, 50 mM NaCl, 1 mM DTT, 4% glycerol, room temperature, 30 min; GST-TFs on glutathione beads, 16-mer random dsDNA library, 0.1% formaldehyde crosslink after washing; high values mean tight binding
Settings in all cases: protein: recombinant; tags: N-terminal GST; dsDNA, one strand shown
ELK1 = molecular target: T1, ELK1 (Homo sapiens, UniProt P19419 1-428)
T1 sequence: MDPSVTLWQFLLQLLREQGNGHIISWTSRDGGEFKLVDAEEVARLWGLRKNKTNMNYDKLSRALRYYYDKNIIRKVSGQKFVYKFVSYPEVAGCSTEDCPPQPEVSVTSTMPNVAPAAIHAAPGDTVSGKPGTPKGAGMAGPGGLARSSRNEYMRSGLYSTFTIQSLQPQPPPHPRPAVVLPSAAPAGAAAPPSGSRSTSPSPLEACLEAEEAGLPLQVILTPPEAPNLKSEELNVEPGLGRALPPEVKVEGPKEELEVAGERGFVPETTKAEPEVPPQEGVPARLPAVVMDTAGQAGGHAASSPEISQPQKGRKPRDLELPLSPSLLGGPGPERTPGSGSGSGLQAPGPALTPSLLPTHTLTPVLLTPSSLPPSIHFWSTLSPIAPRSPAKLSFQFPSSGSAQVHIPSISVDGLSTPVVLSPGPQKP
Summary of the method: (§1)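 Beads coated with glutathione captured GST-fused human transcription factors that had been expressed in yeast, and the factors were then given DNA barcodes and pooled with a tag-only sample. The pools were incubated with 200 nmole of a random double-stranded 16-mer DNA library in Tris/NaCl/DTT/glycerol buffer for 30 min at room temperature, washed, crosslinked with 0.1% formaldehyde and proximity-ligated with BsaI/T4 ligase at 37 °C for 1 h. PCR amplification and Illumina NextSeq500 sequencing came last. Binding signal is each hexamer's read frequency for a factor divided by its frequency for the tag-only sample.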

GABPA = molecular target: T2, GABPA (Homo sapiens, UniProt Q06546 1-454)
T2 sequence: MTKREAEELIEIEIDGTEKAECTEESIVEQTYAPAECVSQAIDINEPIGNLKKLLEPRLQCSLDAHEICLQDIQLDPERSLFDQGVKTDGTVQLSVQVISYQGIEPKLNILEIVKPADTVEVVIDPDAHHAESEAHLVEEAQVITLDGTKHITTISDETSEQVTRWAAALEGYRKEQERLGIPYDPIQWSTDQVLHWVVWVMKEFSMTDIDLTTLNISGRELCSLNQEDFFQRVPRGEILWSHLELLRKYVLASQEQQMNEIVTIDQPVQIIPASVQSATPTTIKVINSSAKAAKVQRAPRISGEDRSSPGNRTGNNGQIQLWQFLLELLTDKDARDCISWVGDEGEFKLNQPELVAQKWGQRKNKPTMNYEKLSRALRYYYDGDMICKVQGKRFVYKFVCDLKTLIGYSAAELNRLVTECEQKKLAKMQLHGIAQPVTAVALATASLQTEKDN
Summary of the method: as §1

ERG = molecular target: T3, ERG (Homo sapiens, UniProt P11308 1-479)
T3 sequence: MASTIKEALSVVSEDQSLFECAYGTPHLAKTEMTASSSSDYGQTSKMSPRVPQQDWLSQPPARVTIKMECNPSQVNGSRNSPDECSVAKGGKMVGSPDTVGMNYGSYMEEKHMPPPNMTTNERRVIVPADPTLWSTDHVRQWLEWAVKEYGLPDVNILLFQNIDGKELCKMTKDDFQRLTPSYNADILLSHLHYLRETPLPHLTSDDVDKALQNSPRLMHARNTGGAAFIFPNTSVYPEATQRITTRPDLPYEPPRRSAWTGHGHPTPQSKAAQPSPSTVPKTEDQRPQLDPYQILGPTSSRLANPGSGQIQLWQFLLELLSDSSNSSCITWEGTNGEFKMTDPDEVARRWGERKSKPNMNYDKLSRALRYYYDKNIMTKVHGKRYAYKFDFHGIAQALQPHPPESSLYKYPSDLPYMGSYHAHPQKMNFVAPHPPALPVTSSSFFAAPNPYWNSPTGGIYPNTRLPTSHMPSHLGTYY
Summary of the method: as §1

ELF1 = ELF1 (Homo sapiens, UniProt P32519 1-619)
Sequence of ELF1 (P32519 whole entry): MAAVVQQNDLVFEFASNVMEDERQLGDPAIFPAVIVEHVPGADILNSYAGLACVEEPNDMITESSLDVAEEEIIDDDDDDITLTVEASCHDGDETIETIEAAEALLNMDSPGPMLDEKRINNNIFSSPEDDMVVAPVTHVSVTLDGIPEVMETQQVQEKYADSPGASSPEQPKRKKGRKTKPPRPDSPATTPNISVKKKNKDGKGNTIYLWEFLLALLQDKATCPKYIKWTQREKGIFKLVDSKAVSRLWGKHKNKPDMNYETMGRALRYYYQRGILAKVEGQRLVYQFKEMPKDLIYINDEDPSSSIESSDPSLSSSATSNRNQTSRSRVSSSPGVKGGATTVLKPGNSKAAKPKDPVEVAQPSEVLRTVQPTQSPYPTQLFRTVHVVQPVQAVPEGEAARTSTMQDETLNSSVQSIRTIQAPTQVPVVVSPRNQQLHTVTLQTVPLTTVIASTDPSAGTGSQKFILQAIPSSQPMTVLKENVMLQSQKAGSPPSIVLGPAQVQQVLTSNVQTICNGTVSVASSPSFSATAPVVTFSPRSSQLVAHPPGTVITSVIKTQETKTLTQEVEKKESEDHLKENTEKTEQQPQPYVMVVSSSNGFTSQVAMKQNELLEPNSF
Summary of the method: as §1

SPIB = SPIB (Homo sapiens, UniProt Q01892 1-262)
Sequence of SPIB (Q01892 whole entry): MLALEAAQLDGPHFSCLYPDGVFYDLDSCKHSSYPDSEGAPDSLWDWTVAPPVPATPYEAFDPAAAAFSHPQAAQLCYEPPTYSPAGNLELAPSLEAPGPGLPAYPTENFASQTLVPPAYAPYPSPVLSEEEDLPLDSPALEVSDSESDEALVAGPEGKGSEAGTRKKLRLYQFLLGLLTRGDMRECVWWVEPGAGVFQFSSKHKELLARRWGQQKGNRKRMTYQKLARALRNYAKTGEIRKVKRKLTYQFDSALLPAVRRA
Summary of the method: as §1

ELK3 = molecular target: T4, ELK3 (Homo sapiens, UniProt P41970 1-407)
T4 sequence: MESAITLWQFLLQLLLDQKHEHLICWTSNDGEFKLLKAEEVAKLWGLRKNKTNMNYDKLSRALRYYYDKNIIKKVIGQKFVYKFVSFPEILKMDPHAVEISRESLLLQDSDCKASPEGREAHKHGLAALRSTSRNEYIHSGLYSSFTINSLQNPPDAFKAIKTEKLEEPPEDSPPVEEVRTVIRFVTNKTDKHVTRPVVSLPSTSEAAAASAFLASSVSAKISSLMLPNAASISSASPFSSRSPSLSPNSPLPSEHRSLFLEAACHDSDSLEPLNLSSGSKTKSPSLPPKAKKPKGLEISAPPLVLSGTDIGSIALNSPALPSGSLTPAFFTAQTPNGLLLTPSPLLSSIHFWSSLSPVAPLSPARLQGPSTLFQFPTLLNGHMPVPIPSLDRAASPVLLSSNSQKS
Summary of the method: as §1

ETV5 = ETV5 (Homo sapiens, UniProt P41161 1-510)
Sequence of ETV5 (P41161 whole entry): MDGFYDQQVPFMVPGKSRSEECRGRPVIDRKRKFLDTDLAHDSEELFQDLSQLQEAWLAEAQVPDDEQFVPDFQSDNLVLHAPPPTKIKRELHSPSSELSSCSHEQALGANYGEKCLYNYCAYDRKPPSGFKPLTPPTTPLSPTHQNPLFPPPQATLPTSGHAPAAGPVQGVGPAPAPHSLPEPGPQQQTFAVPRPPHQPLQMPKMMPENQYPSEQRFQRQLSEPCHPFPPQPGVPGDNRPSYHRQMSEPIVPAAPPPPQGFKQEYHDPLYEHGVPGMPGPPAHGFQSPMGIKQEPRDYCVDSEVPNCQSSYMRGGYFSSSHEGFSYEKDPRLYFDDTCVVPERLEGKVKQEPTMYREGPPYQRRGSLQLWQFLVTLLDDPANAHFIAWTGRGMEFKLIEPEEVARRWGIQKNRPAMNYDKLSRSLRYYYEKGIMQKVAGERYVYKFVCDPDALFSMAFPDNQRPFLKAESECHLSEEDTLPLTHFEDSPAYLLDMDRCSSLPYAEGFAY
Summary of the method: as §1

SPIC = molecular target: T5, SPIC (Homo sapiens, UniProt Q8N5J4 1-248)
T5 sequence: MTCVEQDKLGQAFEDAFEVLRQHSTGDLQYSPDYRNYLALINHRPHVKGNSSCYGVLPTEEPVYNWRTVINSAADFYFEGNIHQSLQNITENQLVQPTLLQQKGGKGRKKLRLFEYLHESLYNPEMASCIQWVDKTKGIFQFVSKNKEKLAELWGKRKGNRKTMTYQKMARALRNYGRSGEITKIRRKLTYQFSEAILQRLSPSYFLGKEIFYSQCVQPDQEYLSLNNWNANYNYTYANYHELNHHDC
Summary of the method: as §1

ELF4 = ELF4 (Homo sapiens, UniProt Q99607 1-663)
Sequence of ELF4 (Q99607 whole entry): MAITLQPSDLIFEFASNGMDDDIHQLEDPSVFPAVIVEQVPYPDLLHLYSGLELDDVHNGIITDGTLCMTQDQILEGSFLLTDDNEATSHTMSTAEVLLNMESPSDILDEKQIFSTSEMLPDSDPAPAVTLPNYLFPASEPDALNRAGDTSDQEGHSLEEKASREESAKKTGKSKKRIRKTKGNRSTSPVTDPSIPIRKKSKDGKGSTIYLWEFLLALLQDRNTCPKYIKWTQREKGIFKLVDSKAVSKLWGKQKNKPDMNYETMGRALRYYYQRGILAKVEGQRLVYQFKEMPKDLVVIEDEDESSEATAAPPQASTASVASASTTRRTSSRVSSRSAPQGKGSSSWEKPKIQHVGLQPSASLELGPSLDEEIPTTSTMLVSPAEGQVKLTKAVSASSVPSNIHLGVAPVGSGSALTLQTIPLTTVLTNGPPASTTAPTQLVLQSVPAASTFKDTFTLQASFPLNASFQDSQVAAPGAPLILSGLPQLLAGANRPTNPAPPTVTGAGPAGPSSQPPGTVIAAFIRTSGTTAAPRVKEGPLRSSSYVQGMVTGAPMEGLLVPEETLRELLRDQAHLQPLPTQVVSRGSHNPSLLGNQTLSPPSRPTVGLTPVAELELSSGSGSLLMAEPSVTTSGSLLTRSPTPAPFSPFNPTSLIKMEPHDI
Summary of the method: as §1

ELF3 = molecular target: T6, ELF3 (Homo sapiens, UniProt P78545 1-371)
T6 sequence: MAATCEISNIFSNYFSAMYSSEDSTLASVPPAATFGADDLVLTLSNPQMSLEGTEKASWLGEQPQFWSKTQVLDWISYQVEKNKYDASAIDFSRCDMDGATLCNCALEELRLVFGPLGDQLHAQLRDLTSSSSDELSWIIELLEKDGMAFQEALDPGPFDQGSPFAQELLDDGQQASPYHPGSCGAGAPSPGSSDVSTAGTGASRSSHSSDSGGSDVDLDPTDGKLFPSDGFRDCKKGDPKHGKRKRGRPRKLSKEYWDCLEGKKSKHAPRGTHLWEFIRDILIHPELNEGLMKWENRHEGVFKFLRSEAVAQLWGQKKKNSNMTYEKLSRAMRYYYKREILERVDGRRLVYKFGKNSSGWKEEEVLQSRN
Summary of the method: as §1

ETV1 = ETV1 (Homo sapiens, UniProt P50549 1-477)
Sequence of ETV1 (P50549 whole entry): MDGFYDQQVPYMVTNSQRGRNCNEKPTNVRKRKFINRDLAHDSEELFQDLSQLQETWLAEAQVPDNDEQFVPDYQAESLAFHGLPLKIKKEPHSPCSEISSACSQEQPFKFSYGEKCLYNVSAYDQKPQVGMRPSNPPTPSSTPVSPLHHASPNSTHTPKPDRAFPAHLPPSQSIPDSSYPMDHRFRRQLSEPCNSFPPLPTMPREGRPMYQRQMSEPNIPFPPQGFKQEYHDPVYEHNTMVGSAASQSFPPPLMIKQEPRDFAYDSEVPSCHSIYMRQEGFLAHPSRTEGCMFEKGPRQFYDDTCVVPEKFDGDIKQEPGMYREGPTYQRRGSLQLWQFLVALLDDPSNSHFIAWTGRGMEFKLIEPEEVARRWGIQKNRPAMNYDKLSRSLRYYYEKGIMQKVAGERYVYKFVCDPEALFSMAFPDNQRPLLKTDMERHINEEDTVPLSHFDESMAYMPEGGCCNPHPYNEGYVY
Summary of the method: as §1

ETV3L = molecular target: T7, ETV3L (Homo sapiens, UniProt Q6ZN32 1-361)
T7 sequence: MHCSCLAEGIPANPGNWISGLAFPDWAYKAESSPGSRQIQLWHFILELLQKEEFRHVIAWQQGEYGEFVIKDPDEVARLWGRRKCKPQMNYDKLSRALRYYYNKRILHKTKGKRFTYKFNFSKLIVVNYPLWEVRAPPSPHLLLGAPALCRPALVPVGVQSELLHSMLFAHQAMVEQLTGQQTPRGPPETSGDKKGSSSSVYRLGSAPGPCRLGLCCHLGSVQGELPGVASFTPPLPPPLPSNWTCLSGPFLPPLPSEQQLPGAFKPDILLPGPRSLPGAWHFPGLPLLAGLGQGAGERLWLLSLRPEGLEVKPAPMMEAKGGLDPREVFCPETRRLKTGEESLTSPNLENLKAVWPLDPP
Summary of the method: as §1

ETS2 = molecular target: T8, ETS2 (Homo sapiens, UniProt P15036 1-469)
T8 sequence: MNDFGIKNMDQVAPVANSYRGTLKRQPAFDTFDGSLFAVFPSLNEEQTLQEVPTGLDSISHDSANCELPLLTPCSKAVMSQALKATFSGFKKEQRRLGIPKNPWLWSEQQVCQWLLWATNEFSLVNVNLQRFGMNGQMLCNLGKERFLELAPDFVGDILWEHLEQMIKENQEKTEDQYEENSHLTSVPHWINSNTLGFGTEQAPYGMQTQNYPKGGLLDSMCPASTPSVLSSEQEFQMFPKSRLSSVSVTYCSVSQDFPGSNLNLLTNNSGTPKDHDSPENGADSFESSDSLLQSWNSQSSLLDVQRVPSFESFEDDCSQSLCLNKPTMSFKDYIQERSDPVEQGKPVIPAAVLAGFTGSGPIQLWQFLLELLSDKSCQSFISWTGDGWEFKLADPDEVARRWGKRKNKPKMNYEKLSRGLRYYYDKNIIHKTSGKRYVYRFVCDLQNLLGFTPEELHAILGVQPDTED
Summary of the method: as §1

SPDEF = molecular target: T9, SPDEF (Homo sapiens, UniProt O95238 1-335)
T9 sequence: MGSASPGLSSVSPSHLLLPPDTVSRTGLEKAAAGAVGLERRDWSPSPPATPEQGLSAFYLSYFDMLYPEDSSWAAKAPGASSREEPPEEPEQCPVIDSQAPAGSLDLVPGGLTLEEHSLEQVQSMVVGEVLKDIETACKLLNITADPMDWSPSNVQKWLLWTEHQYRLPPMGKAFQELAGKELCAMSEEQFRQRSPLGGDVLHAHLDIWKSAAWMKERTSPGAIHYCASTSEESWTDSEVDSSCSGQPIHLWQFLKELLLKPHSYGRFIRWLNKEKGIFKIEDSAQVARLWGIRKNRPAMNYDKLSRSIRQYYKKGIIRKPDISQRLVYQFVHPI
Summary of the method: as §1

ETV7 = molecular target: T10, ETV7 (Homo sapiens, UniProt Q9Y603 1-341)
T10 sequence: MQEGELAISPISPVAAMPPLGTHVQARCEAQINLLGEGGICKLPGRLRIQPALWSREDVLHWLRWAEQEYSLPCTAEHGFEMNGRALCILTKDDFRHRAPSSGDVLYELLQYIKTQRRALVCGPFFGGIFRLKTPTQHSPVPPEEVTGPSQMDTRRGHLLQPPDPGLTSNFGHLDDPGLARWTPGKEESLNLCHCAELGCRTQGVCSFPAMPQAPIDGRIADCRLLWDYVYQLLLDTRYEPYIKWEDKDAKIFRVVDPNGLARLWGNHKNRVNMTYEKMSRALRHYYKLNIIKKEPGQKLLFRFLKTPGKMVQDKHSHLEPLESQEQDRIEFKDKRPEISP
Summary of the method: as §1

ETV3 = molecular target: T11, ETV3 (Homo sapiens, UniProt P41162-2 1-143)
T11 sequence: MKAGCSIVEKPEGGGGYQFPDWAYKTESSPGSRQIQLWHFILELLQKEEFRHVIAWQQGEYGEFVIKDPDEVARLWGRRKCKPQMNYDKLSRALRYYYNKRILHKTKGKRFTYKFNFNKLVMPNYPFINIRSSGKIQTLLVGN
Summary of the method: as §1

ETV6 = ETV6 (Homo sapiens, UniProt P41212 1-452)
Sequence of ETV6 (P41212 whole entry): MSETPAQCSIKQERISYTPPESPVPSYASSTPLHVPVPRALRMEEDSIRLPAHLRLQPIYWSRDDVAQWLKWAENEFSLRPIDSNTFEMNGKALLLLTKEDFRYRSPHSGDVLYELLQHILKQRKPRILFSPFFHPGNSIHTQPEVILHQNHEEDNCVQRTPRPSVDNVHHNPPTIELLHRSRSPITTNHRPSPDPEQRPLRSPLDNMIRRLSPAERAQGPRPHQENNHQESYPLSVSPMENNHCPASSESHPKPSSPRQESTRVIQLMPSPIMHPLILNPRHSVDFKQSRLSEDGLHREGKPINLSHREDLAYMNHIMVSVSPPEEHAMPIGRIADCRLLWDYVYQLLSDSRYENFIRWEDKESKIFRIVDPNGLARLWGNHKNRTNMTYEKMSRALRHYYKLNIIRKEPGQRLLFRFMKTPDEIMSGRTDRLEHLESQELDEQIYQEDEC
Summary of the method: as §1

GTTACC
binding signal (ELK1): 1.16 fold enrichment (6-mer frequency, TF over GST control) | binding signal (GABPA): 1.05 fold enrichment (6-mer frequency, TF over GST control) | binding signal (ERG): 1.04 fold enrichment (6-mer frequency, TF over GST control) | binding signal (ELF1): 1.04 fold enrichment (6-mer frequency, TF over GST control) | binding signal (SPIB): 1.14 fold enrichment (6-mer frequency, TF over GST control) | binding signal (ELK3): 1.08 fold enrichment (6-mer frequency, TF over GST control) | binding signal (ETV5): 1.06 fold enrichment (6-mer frequency, TF over GST control) | binding signal (SPIC): 1.03 fold enrichment (6-mer frequency, TF over GST control) | binding signal (ELF4): 1.07 fold enrichment (6-mer frequency, TF over GST control) | binding signal (ELF3): 1.06 fold enrichment (6-mer frequency, TF over GST control) | binding signal (ETV1): 1.08 fold enrichment (6-mer frequency, TF over GST control) | binding signal (ETV3L): 1.04 fold enrichment (6-mer frequency, TF over GST control) | binding signal (ETS2): 1.09 fold enrichment (6-mer frequency, TF over GST control) | binding signal (SPDEF): 1.03 fold enrichment (6-mer frequency, TF over GST control) | binding signal (ETV7): 1.02 fold enrichment (6-mer frequency, TF over GST control) | binding signal (ETV3): 1.03 fold enrichment (6-mer frequency, TF over GST control) | binding signal (ETV6): 1.03 fold enrichment (6-mer frequency, TF over GST control)
